Compound activity from PubChem BioAssay.
Sampled rows, rich in hits. Any-hit rate of the full collection: about 2.8%.
PI4K2A block: inhibitors of human PI4K2A | Q9BTU6 | purified PI4K2A, ADP-Glo luminescence, 1 h; stronger effect = lower value | activity change, negative = inhibition, % at 76.9 µM | 420,000 compounds, 0.13% hits | AID 1346378; in the data active means activity change below about -50%; inconclusive means mostly about -30% to -49%
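Compounds are screened against recombinant PI4K2A using PI as substrate and ATP, the latter dispensed at 300 microM. Reactions run one hour at ambient temperature before ADP-Glo detection; full inhibition defined by wells lacking enzyme.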
Akt phos inh: blocks phosphorylation of Akt | Neuro2A IGF-stimulated pAkt S473 HTRF, 20 min; stronger effect = lower value | AID 651550 | 360,000 compounds, 0.32% hits | activity change, % for hits at 50 µM; in the data active means activity change below about -80%; inconclusive means mostly about -51% to -80%
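Neuro2A cells in DMEM with 0.5% FBS, overnight at 37 deg C, given compound at single 50 µM final, then IGF (6 nM final) for 20 min at 37 deg C. Lysed; phospho-Akt Ser473 by HTRF after 24 h, 665/615 ratio.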
LDHA block: inhibitors of human lactate dehydrogenase A. purified LDHA, NADH/diaphorase-resazurin fluorescence; stronger effect = lower value. activity change, % (values are at about 110 or 230 µM). AID 1347041. 480,000 compounds, 0.15% hits. P00338; in the data active means activity change below about -30%; inconclusive means mostly about -25% to -30%
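LDH5 2 nM; NADH 0.06 mM, pyruvate 0.2 mM; 200 mM Tris pH 7.4, EDTA, Tween-20; 5 min RT. Detection: diaphorase 0.133 mg/mL + resazurin 37 µM, fluorescence ex540/em590 at 0 and 20 min; normalized to enzyme-free and DMSO wells.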
RGS4 inhibitor: blocks human RGS4-accelerated GTP hydrolysis; P49798; Transcreener GDP fluorescence polarization, RGS4-accelerated GTP hydrolysis; Potency, µM (top dose mostly 114 µM), hits mostly inhibitors; 390,000 compounds, 0.039% hits; AID 504845; active means well fitted inhibition curve with a large enough effect; inconclusive means small, poorly fitted or top-dose-only effect; inactive means no such curve, though single readings can be large or run the other way; further: nearly all actives have a fitted effect of over 75% in size
Target sequence (P49798 whole entry, looked up): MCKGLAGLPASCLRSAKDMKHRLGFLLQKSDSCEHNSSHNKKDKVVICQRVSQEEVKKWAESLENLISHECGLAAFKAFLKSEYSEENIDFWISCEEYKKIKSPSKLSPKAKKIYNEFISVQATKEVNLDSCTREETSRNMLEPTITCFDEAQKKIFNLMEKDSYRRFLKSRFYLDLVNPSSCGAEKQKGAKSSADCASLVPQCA
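MLSMR compounds (23 nl, pin-transferred) preincubated 10 min at room temperature with a 500nM (2x) first reagent, then RGS4 at 900nM (2x) plus Transcreener GDP mix added; fluorescence polarization (620/688 nm) read before and after 90 min at 30 °C.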
DRD3 antagonist: blocks the human D3 dopamine receptor; P35462; D3R cells, DiscoveRx beta-arrestin luminescence, antagonist mode; stronger effect = lower value; max response, negative = inhibition, %; 360,000 compounds, 2.5% hits; in the data active means max response below about -50%; inconclusive means no clear call, values can overlap the other calls
Target sequence (P35462 whole entry, looked up): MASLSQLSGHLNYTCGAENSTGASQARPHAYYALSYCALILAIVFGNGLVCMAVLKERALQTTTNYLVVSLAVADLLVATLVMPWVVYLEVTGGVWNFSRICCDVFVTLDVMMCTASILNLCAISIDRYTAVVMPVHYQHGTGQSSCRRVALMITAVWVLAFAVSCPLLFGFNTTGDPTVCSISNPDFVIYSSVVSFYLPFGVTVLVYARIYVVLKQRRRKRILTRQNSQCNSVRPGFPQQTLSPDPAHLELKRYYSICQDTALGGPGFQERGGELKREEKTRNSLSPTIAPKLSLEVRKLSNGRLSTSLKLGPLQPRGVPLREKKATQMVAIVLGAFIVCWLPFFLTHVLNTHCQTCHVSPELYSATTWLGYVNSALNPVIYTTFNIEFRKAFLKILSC
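Cells expressing the human receptor were seeded at 1500 cells/well, incubated overnight at 37 degrees C in 5% CO2, then exposed to library compounds with dopamine controls for 90 minutes at 37 degrees C before luminescent detection.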
DRD3 agonist: activates the human D3 dopamine receptor. P35462. D3R DiscoveRx beta-arrestin cells, luminescence, 90 min. max activation, %. 410,000 compounds, 0.58% hits; in the data active means max activation above about 30%
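Agonist mode: compounds and dopamine controls were applied to plated cells for 90 min at 37 degrees C after an overnight attachment at 1500 cells/well. Luminescent read-out followed 30 - 60 minutes at room temperature with DiscoveRx detection reagent.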
A number is an active result; [ ] = another dose, or the depositor's remark.

CC(=O)NS(=O)(=O)c1ccc(NC(=S)NC(=O)c2ccco2)cc1 was read as PI4K2A block inactive, Akt phos inh inactive, LDHA block inactive, RGS4 inhibitor inactive, DRD3 antagonist -110 and DRD3 agonist inactive.
`CC1CC(C)CN(CCCSc2ccccc2)C1` (centres undefined) gave PI4K2A block inactive, Akt phos inh inactive, LDHA block inactive, RGS4 inhibitor inactive, DRD3 antagonist -51 and DRD3 agonist inactive.
`CC(=O)Nc1c([N+](=O)[O-])cc2[nH]c(=O)[nH]c2c1[N+](=O)[O-]` gave PI4K2A block inactive, Akt phos inh inactive, LDHA block inactive, RGS4 inhibitor inconclusive, DRD3 antagonist inconclusive and DRD3 agonist inactive.
Screening COc1ccc(Cl)cc1NC(=O)N1CCN(c2nc3ccccc3n2Cc2ccccc2)CC1 returned LDHA block inactive.
O=C1C=C(NCc2ccccc2)c2ccccc2C1=O was read as PI4K2A block -63.8, Akt phos inh inactive, LDHA block inactive, RGS4 inhibitor inactive, DRD3 antagonist -70.7 and DRD3 agonist inactive.
`COc1cccc2cc(-c3csc(Nc4ccc(C)cc4)n3)c(=O)oc12` gave LDHA block inactive.
For c1ccc(-c2nc3ccccc3[nH]2)nc1 the results were PI4K2A block inactive, Akt phos inh inactive, LDHA block inactive, RGS4 inhibitor inactive, DRD3 antagonist inactive and DRD3 agonist inactive.
For C(=C\c1ccccc1)/CN1CCN(C(c2ccccc2)c2nnnn2Cc2ccccc2)CC1 (centres undefined) the results were PI4K2A block inactive, Akt phos inh inactive, LDHA block inactive, DRD3 antagonist -71 and DRD3 agonist inactive.
Screening O=C1Cc2cc(-c3csc(Nc4ccccc4Cl)n3)ccc2N1 returned LDHA block inactive.
Screening Fc1ccccc1CN1CCCCCCC1 returned PI4K2A block inactive, Akt phos inh -103.6%, LDHA block inactive, RGS4 inhibitor inactive, DRD3 antagonist inactive and DRD3 agonist inactive.
For O=C1C=CC(=O)c2c(O)c(N3CCN(CCO)CC3)c(Cl)c(O)c21 the results were PI4K2A block -57, Akt phos inh inactive, LDHA block inactive, RGS4 inhibitor inconclusive, DRD3 antagonist -121 and DRD3 agonist inactive.
For CCOC(=O)C1Nc2ccccc2C2C(O)C(O)CC12 (centres undefined) the results were PI4K2A block inactive, Akt phos inh inactive, LDHA block inactive, RGS4 inhibitor inconclusive, DRD3 antagonist -52.0 and DRD3 agonist inactive.
CN(C)c1ccc(C(=O)c2ccc(O)cc2O)cc1 was read as PI4K2A block inactive, Akt phos inh inactive, LDHA block inactive, RGS4 inhibitor inactive[11.4 µM], DRD3 antagonist inactive and DRD3 agonist inactive.
For CCCCn1c(SCC(=O)N2CCN(c3ccccc3)CC2)nc2ccsc2c1=O the results were PI4K2A block inactive, Akt phos inh inactive, LDHA block inactive, RGS4 inhibitor inactive, DRD3 antagonist inactive and DRD3 agonist 35.
Screening Cc1ccc(S(=O)(=O)N2CCN(C(=O)Cc3ccc(-c4ccccc4)cc3)CC2)cc1 returned LDHA block inactive.
For CCN(c1ccccc1)S(=O)(=O)c1ccc(F)cc1 the results were PI4K2A block inactive, Akt phos inh inactive, LDHA block inactive, RGS4 inhibitor inactive, DRD3 antagonist -52.5 and DRD3 agonist inactive.
Screening CCc1nc2ccc(C(=O)NC3CCN(Cc4ccccc4)CC3)cn2c1N(C)Cc1cccs1 returned PI4K2A block inactive, Akt phos inh inactive, LDHA block inactive, DRD3 antagonist -77 and DRD3 agonist inactive.
Screening CCOc1cc(C=O)c(Cl)cc1OC returned LDHA block inactive.
For Cc1cccc(-c2cc(C(=O)O)c3ccc(C)c(C)c3n2)c1 the results were LDHA block inactive.
CC1(C)CC(NS(=O)(=O)c2ccc(F)cc2)CC(C)(C)N1 was read as PI4K2A block inactive, Akt phos inh inactive, LDHA block inactive, RGS4 inhibitor inactive, DRD3 antagonist -57.9 and DRD3 agonist inactive.
For COc1cc(C2Nc3ccc(C)cc3[C@H]3OCCC[C@@H]23)cc(Cl)c1OC (some centres undefined) the results were LDHA block inactive.
Screening COc1cc(OC)c2c(C)cc(=O)oc2c1C(CCN1CCOCC1)c1ccc2c(c1)OCO2 (centres undefined) returned PI4K2A block inactive, Akt phos inh inactive, LDHA block inactive, RGS4 inhibitor inactive, DRD3 antagonist -69 and DRD3 agonist inactive.
`Cc1ccc(-c2nnc3sc(-c4cccc(F)c4)nn3c2=O)cc1` gave LDHA block inactive.
Screening COc1ccc(C2=NN(C(=O)CCC(=O)O)C(c3ccc(OC)c(OC)c3)C2)cc1 (centres undefined) returned PI4K2A block inactive, Akt phos inh inactive, LDHA block inactive, RGS4 inhibitor inactive, DRD3 antagonist -50.5 and DRD3 agonist inactive.
For N#Cc1nc(C2CC2)oc1N1CCN(C(=O)NCC2CC2)CC1 the results were LDHA block inactive.
`CCOC(=O)c1cnc(Nc2cccc(F)c2)c2ccccc12` gave LDHA block inactive.
Cc1ccc(SCc2cc(=O)[nH]c(Nc3nc(C)c4cccc(C)c4n3)n2)cc1 was read as PI4K2A block inactive, Akt phos inh inactive, LDHA block inactive, RGS4 inhibitor inactive, DRD3 antagonist -84 and DRD3 agonist inactive.
CC(C)CNC(=O)C(C)Oc1ccc(C#N)cc1 (centres undefined) was read as LDHA block inactive.
`O=[N+]([O-])c1cc(S(=O)(=O)Nc2ccccc2)ccc1N/N=C1/CC2CC=CC12` (centres undefined) gave LDHA block inactive.
For COc1ccccc1-c1cc(C(F)(F)F)nc(S(=O)(=O)CCCC(=O)N2CCCCC2C)n1 (centres undefined) the results were PI4K2A block inactive, Akt phos inh inactive, LDHA block inactive, RGS4 inhibitor inconclusive, DRD3 antagonist -88.0 and DRD3 agonist inactive.
`O=C(NNC(=S)Nc1ccc(F)cc1)C(c1ccccc1)c1ccccc1` gave LDHA block inactive.
For Cc1nnc(N2C(=O)C(O)=C(C(=O)c3ccco3)C2c2ccc(F)cc2)s1 (centres undefined) the results were PI4K2A block inactive, Akt phos inh inactive, LDHA block inactive, RGS4 inhibitor inactive, DRD3 antagonist inactive and DRD3 agonist inactive.
`COc1ccc(C(=O)N/C(N)=N/c2nc3ccccc3o2)cc1` gave PI4K2A block inactive, Akt phos inh inactive, LDHA block inactive, RGS4 inhibitor inactive, DRD3 antagonist inactive and DRD3 agonist inactive.
`Cc1cc(C)n(S(=O)(=O)c2cc(Cl)ccc2Cl)n1` gave PI4K2A block inactive, Akt phos inh -120.9%, LDHA block inactive, RGS4 inhibitor inactive, DRD3 antagonist inactive and DRD3 agonist inactive.
